Bioassay records (PubChem)
An excerpt weighted towards active compounds, which were near 3.6% of everything screened.
mHTT-CaM PPI inh = inhibitors of human mutant huntingtin-calmodulin interaction; hit rate 3.6% among 190,000; AlphaScreen His-mHTT/GST-CaM binding, luminescence; AID 1671202; inhibition, % at 15 µM; P42858
Pf apPOL block = Pf-apPOL DNA polymerase inhibition; hit rate 0.25% among 210,000; inhibition, % at 10 µM; Recombinant Pf-apPOL, molecular beacon fluorescence, 1.5 h; AID 1794808
Numbers stand for hits; 0 = inactive; - = no result given. Rule as the data show it: active = inhibition above about 50%; inactive = the rest.

SMILES	mHTT-CaM PPI inh	Pf apPOL block
O=c1ccsn1-c1cccc(Cl)c1F	-	93
CC(Nc1ccc([N+](=O)[O-])c2cccnc12)c1ccc(Br)cc1 (centres undefined)	0	0
CC1N=C(c2ccccc2)c2ccccc2N(CC(=O)Nc2ccc(N(C)C)cc2)C1=O (centres undefined)	0	0
CCN1C(=O)C2(C(C(=O)OC)=C(N)Oc3c2oc(CO)cc3=O)c2ccccc21 (centres undefined)	0	0
Cc1cc2oc(=O)cc(CN3CC4CC(C3)c3cccc(=O)n3C4)c2cc1O (centres undefined)	0	0
COc1ccc(-n2c(C)nc3cc(C(=O)N4CCC5(CC4)OCCO5)ccc32)cc1	0	0
Cc1cccc(N2CCN(Cc3ccc(N(C)C)cc3)CC2)c1C	67	0
CCN1C(=O)NC(=O)/C(=C/c2cn(CC(=O)NCCOC)c3ccccc23)C1=O	0	0
O=C(OCC1CCCN2CCCCC12)c1cc2ncc(Br)cn2n1 (centres undefined)	0	-
COc1ccc(CC(C)NCCc2ccccc2)cc1OC (centres undefined)	0	0
O=C1NC(=S)NC(=O)C1=Cc1c(Cl)cccc1Cl	-	0
O=c1oc2ccccc2c(O)c1C(c1ccc([N+](=O)[O-])cc1)c1c(O)c2ccccc2oc1=O	71	0
COc1ccc(OC)c(C(c2c(O)c3ccccc3oc2=O)c2c(O)c3ccccc3oc2=O)c1	55	0
CCN(CC)C(=O)Cn1cc(/C=C2\C(=O)NC(=O)N(c3ccccc3F)C2=O)c2ccccc21	62	0
CCN(C(=O)CN1C(=O)C(C)N=C(c2ccccc2)c2ccccc21)c1cccc(C)c1 (centres undefined)	0	0
CC(c1c(O)c2ccccc2oc1=O)c1c(O)c2ccccc2oc1=O	0	0
CN1C(=O)C(=Cc2ccc(Sc3ccc(Cl)cc3)o2)C(=O)N(C)C1=O	0	0
O=C(CN1C(=O)CN=C(c2ccccc2)c2cc(Cl)ccc21)Nc1ccccc1C(F)(F)F	0	0
COc1ccc2c(c1)C1(CCN(C(=O)c3ccc(Cl)cc3)C1)C(=O)N2 (centres undefined)	0	0
CCn1cc(C(=O)NCc2ccc3c(c2)OCO3)c2cccnc21	0	0
O=c1[nH]c(O)c(C=C2C=Nc3ccc(OCc4ccccc4)cc32)c(=O)[nH]1	76	0
CCN(CC)c1ccc(CN2CCN(c3ccccc3)CC2)cc1	51	0
NCCc1csc2c1CCCC2	65	-
Cc1ccc(-c2nc3ccccc3c(=O)n2-c2cccnc2)cc1	0	0
OCc1ccc2c(c1)OCO2	-	0
SMILES	mHTT-CaM PPI inh	Pf apPOL block
O=c1oc2cc([N+](=O)[O-])c(O)c([N+](=O)[O-])c2s1	68	0
CC(=O)OC1CCC2C3CC=C4CC(OC(=O)c5ccccc5)CCC4(C)C3CCC12C (centres undefined)	0	0
O=C(CN1N=C(c2ccccc2)CCC1=O)N1CCC2(CC1)OCCO2	0	0
CCCn1cc(C(=O)NC(C)c2cccnc2)c2cccnc21 (centres undefined)	0	0
Cc1cc(C(=O)Nc2ccccc2C(F)(F)F)nn1Cc1c(Cl)cccc1Cl	-	0
CCOc1cc(OC(=O)N(C)C)cc2oc(-c3ccccc3)cc(=O)c12	0	0
COc1ccc(NC(=O)CN2C(=O)CN=C(c3ccccc3)c3cc(Cl)ccc32)cc1OC	76	0
COc1ccccc1N1CCN(C(=O)C(O)(c2ccccc2)c2ccccc2)CC1	82	0
O=[N+]([O-])c1ccc(O/N=C2\CN3CCC2CC3)cc1	0	-
CC1N=C(c2ccccc2)c2ccccc2N(CC(=O)Nc2cccc(Cl)c2)C1=O (centres undefined)	0	0
CC12CCCCC1CCC1C2CCC2(C)C(O)C(=Cc3ccccc3)CC12 (centres undefined)	0	0
COc1ccc(CN(C)CCc2ccccc2)c(C)c1C	0	0
O=Cc1cn(Cc2ccc([N+](=O)[O-])cc2)c2ccccc12	0	0
COc1ccc(C=C2Oc3cc(OC(=O)N(C)C)ccc3C2=O)cc1OC	0	0
O=C1NC(=S)NC(=O)C1=Cc1ccco1	-	91
CN1CCN(Cc2ccc(Cl)nc2)/C1=C(/C(Cl)=C(Cl)Cl)[N+](=O)[O-]	0	0
COc1ccc(CCNCc2ccccc2C(F)(F)F)cc1OC	0	0
